NPC1 prom act – NPC1 promoter activation. Huh7 NPC1 promoter luciferase reporter, 24 h. Potency, µM (doses to about 9.22 µM), without a hit: top-dose activation, hits mostly activators. actives 2.4% (n = 320,000). AID 485313; further: % of control where 0% means no effect; nearly all actives have a fitted effect of over 60% in size
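Cells: Huh7 expressing luciferase under the NPC1 promoter, 1500/well. Seeded 2 h, compound added, incubated 24 h at 37 °C. Luciferase reagent, 10 min ambient, then luminescence.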
SMN2 splice enh – SMN2 splice variant enhancement; HEK293 SMN2-luciferase splicing reporter, luminescence, 30-36 h; Potency, µM (titrated, usually from 46.1 µM), for inactives: at the top dose activity change, positive = activation, usual class: activators; actives 2.8% (n = 210,000); further: % of control where 0% means no effect; nearly all actives have a fitted effect of over 55% in size
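HEK293 cells carry an SMN2 […]–luciferase reporter in which exon 7 inclusion puts luciferase in frame. Cells were plated 10-12 h before compound addition, then incubated 30-36 h at 37C. ONE-Glo luminescence was read; sodium butyrate at 4.5 mM final served as control.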
ELG1 genotox – induces genotoxicity in HEK293T cells with luciferase-tagged ELG1. Potency, µM (series often up to 46 µM), inactives show at the highest dose activity change, positive = activation, hits mostly activators. HEK293T ELG1-luciferase reporter, luminescence, 16 h. AID 504466. actives 1.3% (n = 330,000); further: % of control where 0% means no effect; nearly all actives have a fitted effect of over 60% in size
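HEK293T cells expressing luciferase-tagged ELG1 were exposed to compound or DMSO vehicle for 16 hr at 37 °C and 5% CO2. Luciferase activity was then measured with ONE-Glo after 30 min at room temperature.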
Rab9 promoter act – activates the Rab9 promoter; Huh7 Rab9 promoter-luciferase reporter, luminescence, 24 h; Potency, µM (series often up to 9.22 µM), for inactives: top-dose activation, negative = inhibition, actives largely listed as activators; actives 2.8% (n = 320,000); further: % of control where 0% means no effect; nearly all actives have a fitted effect of over 60% in size
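Cells were plated at 1500 per well in reduced-serum medium with 10% FBS and left 2 h. Compound in DMSO was then added for 24 h at 37 °C. Reporter signal was read by luminescence after 10 min with luciferase detection reagent.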
FLuc modulator – inhibits or activates purified firefly luciferase, miR-21 counter-screen; P08659; purified FLuc, Km substrates, luminescence inhibition; Potency, µM (series often up to 57.5 µM), for the others: at the top dose activity change, negative = inhibition, usual class: inhibitors; actives 6.9% (n = 360,000); AID 588342;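 further: plate controls were vehicle for no effect and reference inhibitor for full effect; nearly all actives have a fitted effect of over 55% in size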
Target sequence (P08659 whole entry, looked up): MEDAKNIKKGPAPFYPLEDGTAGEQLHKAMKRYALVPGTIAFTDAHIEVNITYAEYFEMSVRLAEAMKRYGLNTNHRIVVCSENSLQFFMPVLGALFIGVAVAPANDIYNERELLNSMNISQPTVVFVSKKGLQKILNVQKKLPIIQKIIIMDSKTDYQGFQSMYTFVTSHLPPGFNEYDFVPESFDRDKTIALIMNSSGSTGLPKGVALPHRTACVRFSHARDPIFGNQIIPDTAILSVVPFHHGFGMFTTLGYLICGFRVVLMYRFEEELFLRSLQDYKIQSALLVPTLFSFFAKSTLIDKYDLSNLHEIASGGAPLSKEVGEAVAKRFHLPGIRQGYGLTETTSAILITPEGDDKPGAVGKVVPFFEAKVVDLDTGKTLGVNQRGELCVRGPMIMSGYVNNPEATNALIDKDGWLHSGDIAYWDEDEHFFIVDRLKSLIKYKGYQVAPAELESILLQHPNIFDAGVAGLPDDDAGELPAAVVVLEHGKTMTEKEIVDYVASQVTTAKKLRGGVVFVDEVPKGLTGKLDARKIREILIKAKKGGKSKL
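Biochemical qHTS of compounds, final roughly 60 µM downward over six points, against 10 nM purified firefly luciferase using Km concentrations of substrates (10 uM D-luciferin, 10 uM ATP) in Tris acetate pH 7.5 buffer; luminescence output.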
* = called active by the depositor; u = inconclusive; x = no result shown; [ ] = another dose, or the depositor's remark. Most compounds without a hit are left out; they make up all but 7.4% or so of the library. The call rests on the fitted dose curve; in most records, active means well fitted curve in the direction sought with a large enough effect; inconclusive means small, poorly fitted or top-dose-only effect, or another doubt; inactive means no such curve, though single readings can be large; an effect the other way counts as inactive or inconclusive. Potency means the concentration at half of the fitted maximal effect.

SMILES	NPC1 prom act	SMN2 splice enh	ELG1 genotox	Rab9 promoter act	FLuc modulator
O=C(CCCCCn1c(=O)c2sccc2n(CC(=O)Nc2cc(C(F)(F)F)ccc2Cl)c1=O)NCc1ccccc1Cl	x	-10%	x	x	4%
Nc1ccc2nc(-c3ccccc3)sc2c1	x	0.5µM*	x	x	0.3µM*
O=C(N/N=C/C1CC2C=CC1C2)c1ccccc1O (centres undefined)	0%	x	1%	-9%	21µM*
Nc1ccn([C@H]2O[C@@H](COP(=O)(O)O)[C@@H](O)[C@H]2O)c(=O)n1	x	-20%[9.22 µM]	x	x	x
COc1ccc(Cn2c(C3CC3)nc3ccc(NC(=O)C4CC4)cc3c2=O)cc1	1.4µM*	11µM*	2.6µM*	1.6µM*	4.3µM*
C=CCNc1nc(NCc2ccccc2)c(C#N)c2c1CN(C)CC2	-5%	22µM*	-3%	2%	1%
C=CCOn1c(=O)c(-c2cc3ccccc3o2)[n+]([O-])c2ccccc21	u	x	9%	20%	u
CCOc1c(O)ccc(/C=C2\SC(=S)NC2=O)c1[N+](=O)[O-]	-1%	-9%	0%	-7%	13µM*
O=C(NCCc1cccc(Cl)c1)c1cccc(-n2cnnn2)c1	0%	x	1%	0%	2%
CN(Cc1ccco1)c1ncnc2ccc(-c3cccc(Cl)c3)cc12	-3%	x	x	-1%	2%
CC(=O)Oc1ccc(C(=O)Nc2ccccc2C(=O)Nc2ccc(C(=O)O)cc2)cc1	4%	x	-1%	1%	2.4µM*
CN(c1ccccc1)S(=O)(=O)c1nnc(NC(=O)c2ccco2)s1	1%	x	0%	1%	-21%
COc1ccc(/C=N/NC(=O)Nc2nonc2N)cc1	14%	10µM*	u	25%	u
Cc1cccc(NC(=O)Nc2cccc(C)n2)n1	20%	8%	3%	u	17µM*
CC(=O)N=c1sc2cc(C)ccc2n1C	7%	-16%	13µM*	10%	u
Cc1sc2nc3n(c(=O)c2c1C)CCCCC3	-5%	18%	0%	1%	-5%
Cc1nn(-c2ccccc2)c(C)c1/C=N/NC(=O)c1cc(-c2ccccc2)n[nH]1	-7%	4%	-15%	-18%	u
Cc1ccc(OCC(=O)Nc2cccc(-c3nc4ccccc4s3)c2)cc1	x	x	x	x	9.5µM*
c1ccc(N2CCCCC2)c(Nc2nc3ccccc3n3cnnc23)c1	2%	x	3%	-5%	2%
COc1ccc(CNc2ncncc2-c2ccc3c(c2)OCO3)c(OC)c1	x	-1%	x	x	x
COc1cc(C(=O)N/N=C/c2ccccn2)cc(OC)c1OC	-22%	-16%	-3%	-4%	3%
CCOC(=O)c1sc(NC(=O)c2cc(-c3ccc(C)cc3)nc3ccccc23)c(C#N)c1C	-3%	-78%	-6%	-14%	12µM*
Cc1cc([N+](=O)[O-])ccc1N(C)C	0%	-5%	3%	-6%	-12%
C/C(=N/N=C/c1ccccc1O)c1ccccc1O	25%	x	6.5µM*	u	1.1µM*
COC(=O)Cc1c(OC)ccn(CCc2c[nH]c3ccccc23)c1=O	u	11µM*	u	3.2µM*	17µM*
SMILES	NPC1 prom act	SMN2 splice enh	ELG1 genotox	Rab9 promoter act	FLuc modulator
Cc1cc(C)n(-c2ccc(C(=O)Nc3nnc(C)s3)cc2)n1	13%	2%	u	u	13µM*
Cc1cccc(-n2cc(C(=O)O)c(=O)cc2C)c1	23%	4%	-4%	0%	-1%
O/N=C/c1ccc2cccc(O)c2n1	1%	x	-4%	-4%	u
CC(=O)c1sc(NC(=O)c2ccccc2F)nc1-c1ccccc1	2.2µM*	11µM*	-17%	1.8µM*	12µM*
COc1cccc(-c2noc(C3CCCN(C(=O)c4ccccc4OC)C3)n2)c1 (centres undefined)	u	x	10%	30%	21µM*
CCOc1ccc(-c2nc(C)c(C(C)=O)n2O)cc1	28%	13µM*	u	u	6.7µM*
Cc1ccc(CNC(=O)c2cc(S(=O)(=O)N3CCCCC3)cn2C)cc1	x	x	x	x	-5%
CCc1ccc(Nc2nnc(SCC(=O)NC(=O)c3cccn3C)s2)cc1	1%	11%	u	-6%	u
O=C(CCCn1c(=O)c2cccn2c2ccccc21)Nc1cccc(Cl)c1	x	x	x	x	12µM*
CCc1ccccc1NC(=O)Cn1c(=O)n(-c2ccc(C)cc2)c(=O)c2c1c1cc(C)ccc1n2C	x	x	x	x	-1%
COCCn1c(CNC(=O)c2ccc(C)cc2)nc2cccnc21	x	x	x	x	-2%
CCCn1nnc(NC(=O)c2ccc(Cl)cc2Cl)n1	3.2µM*	88%	9.2µM*	3.2µM*	19µM*
N#Cc1c(N)sc2c1CCCCCC2	-1%	x	-4%	2%	u
O=C(Cn1c(SCC(=O)N2CCc3ccccc32)nc2ccccc21)NC1CCCC1	2%	u	7%	0%	4%
O=S(=O)(NCCCNS(=O)(=O)c1c(F)cccc1F)c1ccc2c(c1)OCCO2	1%	x	3%	1%	-2%
Cc1onc(-c2c(F)cccc2Cl)c1C(=O)Nc1nnc(C(F)(F)F)s1	1%	x	-15%	-2%	-2%
COCCN(C(=O)COC(=O)Cc1ccc(Cl)cc1Cl)c1c(N)n(Cc2ccccc2)c(=O)[nH]c1=O	0%	x	-3%	-3%	4%
COc1ccc2cc(-c3[nH]ncc3CN3CCCN(c4ccccc4)CC3)ccc2c1	-4%	x	0%	6%	-17%
Cc1ccc(N=CC=C2OC(C)(C)C(C)(C)O2)c(C)c1	0%	0%	2%	-2%	7.6µM*
Cc1ccc(C(=O)Nc2ccc3c(c2)ncn3C)cc1	3.2µM*	2.5µM*	u	4µM*	-3%[2.3 µM]
C=CCc1ccc(OCc2ccc(C(=O)Nc3ccc(NC(C)=O)cc3)o2)c(OC)c1	1.1µM*	2.8µM*	12%	0.4µM*	u
C/C(=N\Nc1ccccn1)c1ccc(N2CCOCC2)cc1	u	14µM*	u	2.2µM*	13µM*
O=C(NCc1ccc(F)cc1)c1cc(-c2ccco2)on1	2%	20µM*	1%	14%	1%
CCOc1ccccc1CNC(=O)C1CCN(C(=O)N2CC(CC)Oc3ccc(C)cc32)CC1 (centres undefined)	x	x	x	x	-3%
Cc1nc(NC(=O)CSc2ccc(-c3nc4ccccc4[nH]3)cn2)sc1C	u	17%	u	u	-13%

Assay outcomes: PubChem BioAssay, National Center for Advancing Translational Sciences (NCATS)
